Experiment in all cases: NCI-60 one-dose screen, 48 h (100 = growth as untreated, 0 = no growth, -100 = all killed)
Conditions in all cases: 10 µM unless noted

Experiment [1] deals with NCI-H23 lung.
Experiment [2] has as its system NCI-H226 lung.
Experiment [3] concerns NCI-H322M lung.
The test system of experiment [4] is HOP-62 NSCLC.
The test system of experiment [5] is NCI-H460 lung.
The subject of experiment [6] is HOP-92 NSCLC.
For experiment [7], the system named is NCI-H522 lung.
For experiment [8], the system named is A549/ATCC NSCLC.
Experiment [9] has as its system 786-0 renal.
For experiment [10], the system named is COLO 205 colon.
In experiment [11] the test system is DU-145 prostate.
Experiment [12] deals with K-562 leukemia.
The test system of experiment [13] is MALME-3M melanoma.
The test system of experiment [14] is MDA-MB-231 breast.
Experiment [15] relates to RXF 393 renal.
For experiment [16], the system named is SF-268 CNS.
Experiment [17] relates to SF-295 CNS.
Experiment [18] has as its system SF-539 CNS.
Experiment [19] has as its system UACC-257 melanoma.
In experiment [20] the test system is M14 melanoma.

From PubChem BioAssay (NCI) come the findings set out here.

About 83,000 compounds went through this panel and 20% of them were active in at least one assay; those are over-represented in the sample as a whole.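 For each line, cells grew in 96-well plates with the test compound present at a single concentration for 48 hours.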 Unmarked numbers belong to inactive results. Calls of active or inactive are those of the source. The calls were made as follows: active = growth percent below 10; inactive = the rest.

In the case of `COc1cccc(C(=O)NNc2nc(Cl)nc(N3CCN(C(c4ccccc4)c4ccccc4)CC3)n2)c1`, the growth in experiment [1] is 45.3%; in experiment [2], 94.9%; in experiment [3], 88.9%; in experiment [4] it was 92.8%; in [5], 102%; in [6] it was 77%. For the same molecule, the growth in experiment [7] is -13.6% (active); in experiment [8] it was 101%; in experiment [9], 82%; in experiment [10], 76.6%; in experiment [11] it was 101%; in experiment [12], -34.7% (active). The growth is 84.1% in experiment [13]; 59% in experiment [14]; 78.4% in experiment [15]; 99.3% in experiment [16]; 96.3% in [17]; 90.8% in experiment [18]. The figures for the growth in experiment [19] and in [20] were 88.4% and 45.4%, respectively.
For the molecule `CNC(=O)c1cc(Cn2nc(C)c(NC(=O)Nc3ccc(Cl)c(C(F)(F)F)c3)c2C)ccn1`, the growth in experiment [1] is 97.8%; in experiment [2] it was 96.6%; in [3] it was 94.5%; in [4], 93.4%; in experiment [5], 100%; in experiment [6], 106%. Further, the growth is 71.5% in experiment [7]; 70% in experiment [8]; 100% in [9]; 99.9% in experiment [10]; 101% in experiment [11]; 112% in experiment [12]. The growth in [13] was 98.5%; in experiment [14], 91.8%; in experiment [15] it was 102%; in experiment [16], 98%; in experiment [17] it was 95.5%; in [18], 94%. In addition, the growth was 79% in experiment [19] and 97.5% in [20].
On to `CC(=O)Nc1ccc(-c2ccc3c(c2)NC(=O)/C3=C\c2ccc[nH]2)cc1`, for which the growth in [1] was 52.5%; in [2] it was 85.8%; in experiment [3], 64.5%; in [4], 95.7%; in [5], 50.1%; in experiment [6], 130%. In addition, the growth in experiment [7] was 59.3%; in [8] it was 92.4%; in experiment [9], 99.3%; in experiment [10], 139%; in experiment [11], 72%; in experiment [12], 96.1%. The growth in experiment [13] was 109%; in experiment [14], 80.7%; in experiment [15] it was 104%; in [16], 92.1%; in [17], 87.2%; in experiment [18], 81.4%. Besides, the growth in [19] is 119%; in experiment [20] it was 105%.
As to `COc1ccc(C(=O)c2cc(C)c(OC)c(C)c2)c(OC)c1N(C(=O)CCl)C(=O)CCl`, the growth in experiment [1] is 20.8%; in experiment [2], 7.88% (active); in experiment [3], 36.2%; in experiment [4] it was 9.36% (active); in [5], 1.32% (active); in experiment [6], 7.45% (active). The growth in experiment [7] was 6.33% (active); in [8], 13.4%; in [9], 13.2%; in experiment [10] it was -39.4% (active); in experiment [11] it was 0.0631% (active); in [12], 9.77% (active). Further, the growth in [13] is 49.8%; in experiment [14], -1.61% (active); in experiment [15] it was 23.7%; in experiment [16] it was 24.6%; in [17] it was 5.4% (active); in [18] it was -21.1% (active). Besides, the growth was 46.2% in [19] and -20.7% (active) in experiment [20].
In the case of `O=[N+]([O-])CC(c1ccccc1)c1c[nH]c2ccccc12` (stereo not given), the growth was 68.5% in experiment [1]; 63.6% in experiment [2]; 97.6% in experiment [3]; 56% in experiment [4]; 52.6% in experiment [5]; 75.7% in experiment [6]. Besides, the growth in experiment [7] is 5.68% (active); in experiment [8], 42.4%; in experiment [9], 70%; in [10], 54.1%; in [11], 84.1%; in [12], 10%. The growth in experiment [13] is 57.3%; in experiment [14], 46.1%; in experiment [15], 64.3%; in experiment [16] it was 65.1%; in experiment [17], 44.1%; in [18], 50.2%. Also, the growth in experiment [19] is 55.8%; in [20], 23.2%.
Consider `COc1cc(/C=N/O)nc(-c2ccccn2)c1`, for which the growth in experiment [1] is 19.9%; in experiment [2] it was 11.7%; in experiment [3] it was 23.9%; in [4] it was 23.9%; in [5], 5.13% (active); in experiment [6], 54.4%. In addition, the growth in experiment [7] is 7.77% (active); in [8], 14.8%; in experiment [9] it was 17.5%; in experiment [10], 10.7%; in experiment [11] it was 24.7%; in experiment [12], 11.6%. Besides, the growth in experiment [13] is 6.48% (active); in experiment [14] it was 26.5%; in experiment [15], 21.2%; in experiment [16] it was 6.74% (active); in [17] it was 14.8%; in experiment [18] it was 4.89% (active). In addition, the growth is 5.15% (active) in [19] and 6.86% (active) in [20].
Turning to `Oc1ccc(C(c2ccc(O)cc2)c2ccc(Br)cn2)cc1`, the growth is -18.2% (active) in experiment [1]; -14% (active) in experiment [2]; -27.3% (active) in [3]; 77.5% in [4]; 107% in experiment [5]; -0.572% (active) in [6]. For the same molecule, the growth in [7] was 42.6%; in experiment [8] it was 37.3%; in [9] it was 89.7%; in experiment [10] it was 1.1% (active); in experiment [11] it was 47.4%; in experiment [12], 73.5%. The growth in experiment [13] was 99.3%; in experiment [14] it was 83%; in [15] it was -22% (active); in experiment [16] it was 104%; in experiment [17], -17.1% (active); in experiment [18] it was 84.9%. The values for the growth in experiment [19] and in experiment [20] were 91.3% and 78.8%, respectively.
For the molecule `CCc1ccc(CNc2ccc(N3CCOCC3)c(C(=O)O)c2)cc1`, the growth was 95.2% in experiment [1]; 109% in experiment [2]; 102% in experiment [3]; 90.2% in experiment [4]; 130% in [5]; 105% in experiment [6]. For the same molecule, the growth was 83.3% in experiment [7]; 99% in [8]; 98.9% in experiment [9]; 101% in experiment [10]; 105% in experiment [11]; 111% in [12]. The growth in experiment [13] was 101%; in experiment [14], 114%; in experiment [15], 121%; in [16], 95.6%; in experiment [17] it was 103%; in experiment [18], 100%. Also, the results for the growth in experiment [19] and in [20] were 106% and 99.7%, respectively.
